Data published in PubChem BioAssay (Tox21).
“And” between values parts separate entries of the source, which are not always exact repeats. Equal values may be shown once. Records with an inconclusive call do not appear. Unmarked numbers belong to inactive results. The source made the active and inactive calls. Calls follow the shape of the dose curve; as a rule, active = well fitted cell-killing curve with a large enough effect in the repeat runs; inconclusive = weak or mixed curves; inactive = flat fitted curve, though single readings scatter.

Experiment: qHTS assay to identify small molecule antagonists of the estrogen related receptor (ERR) signaling pathway from Tox21 library - cell viability counter screen (AID 1224834); also: nearly all actives have a fitted effect of over 30% in size
Conditions: ERR reporter cells viability, CellTiter-Fluor, 17.5 h; series mostly up to 92.4 µM; viability change, negative = cytotoxic: at the top concentration
Source text: National Center for Advancing Translational Sciences [NCATS]
NIH Chemical Genomics Center [NCGC]
U.S. Environmental Protection Agency [EPA]
National Institutes of Environmental Health Sciences [NIEHS]
National Toxicology Program [NTP]
U.S. Food and Drug Administration [FDA]
Estrogen related receptors (ERRs), the first orphan nuclear receptors discovered, play an important role in the control of cellular energy metabolism. ERRs are required for high-energy production in response to the environmental challenges. ERR-alpha was also identified as an adverse marker for breast cancer progression; ERR-alpha-positive tumors have a poor prognosis. To screen and to identify environmental compounds that perturb the ERR signaling pathways could provide valuable information for potential therapeutic or preventive measures in the treatment of metabolic disease. To differentiate true ERR antagonists or agonist from cytotoxic substances, the assay is multiplexed with cell viability assay.
Tox21 Assay Protocol Summary:
The ERR cells were dispensed at 2,000 cells/5 ul/well in 1536-well white plates using a Multidrop dispenser. After the assay plates were incubated at a 37 C/5% CO2 incubator for 6 hours, 23 nL of compounds dissolved in DMSO, positive and negative controls or DMSO only was transferred to the assay plate by a pin tool. The plates were incubated at 37 C for 17.5 hours. 1 ul/well of CellTiter-Fluor reagent was added into the assay plates using a Flying Reagent Dispenser. After 30-minute incubation at 37 C/5% CO2, the fluorescence intensity in the plates was measured using a ViewLux plate reader.
% is scaled to controls: 0 for no effect and ±100 for the full control effect; potency is read from the fitted curve at half-maximal effect.

Structure (SMILES)	viability change, negative = cytotoxic	Potency
CC(C)C1(C)N=C(c2ncccc2C(=O)O)NC1=O (stereo not given)	3.99%	
COc1ccccc1N1CCNCC1	4.59% [at 42.5 µM]	
C#CC(O)(C=CCl)CC (stereo not given)	4.37% [at 42.5 µM]	
CCSCc1ccccc1OC(=O)NC	1.13%	
CN1C(=O)CN=C(c2ccccc2)c2cc([N+](=O)[O-])ccc21	-4.1% [at 42.5 µM]	
CC(C)(C)N(NC(=O)c1ccc(Cl)cc1)C(=O)c1ccccc1		12.1 µM (active)
O=C(NC(=O)c1cc(F)c(F)cc1Cl)Nc1cc(F)ccc1N1CCC(C(=O)O)CC1	-5.25% [at 42.5 µM]	
CC(C)(C#N)C(C)(C)C#N	2.87%	
CC(C)OC(=O)Cc1ccccc1	2.29%	
O=S(=O)(Cl)Cl	5.7%	
FC(Cl)(Cl)C(F)(Cl)Cl	-3.43%	
Nc1ccccc1C(=O)OCC(O)CO (stereo not given)	-10.9% [at 42.5 µM]	
Cc1nc(N(C)C)nc(OC(=O)N(C)C)c1C	-0.0945%	
O=[N+]([O-])/C=C/c1ccccc1		19.6 µM (active)
CCC(=O)O[C@@H]1C=C2CCC3C(CCC4(C)C3CC[C@@H]4OC(=O)CC)C2CC1 (stereo not given in full)	-1.3% [at 42.5 µM]	
CC(=O)OC(c1ccccc1)C(Cl)(Cl)Cl (stereo not given)	1.32%	
CN(C)c1ccc(N=O)cc1		27.4 µM (active) and 48.6 µM (active)
CCC(C)(C)O	-3.22%	
CCC(C)Cl (stereo not given)	1.1%	
C=CC(C)(CCC=C(C)C)OC(=O)c1ccccc1N (stereo not given)	1.34%	

Structure (SMILES)	viability change, negative = cytotoxic	Potency
CN[C@@H](C)[C@H](O)c1ccccc1	2.2% [at 42.5 µM]	
CCCC[P+](CC)(CCCC)CCCC (tested in a mixture with another compound)	-2.56%	
C#C[C@]1(O)CC[C@H]2[C@@H]3CCC4=CC(=O)CCC4=C3C=C[C@@]21CC		21.1 µM (active)
OC[P+](CO)(CO)CO		inactive
O=C(N/N=C/c1ccc([N+](=O)[O-])o1)c1cc([N+](=O)[O-])cc([N+](=O)[O-])c1O		11.9 µM (active)
Nc1c(Br)cc(Br)c2c1C(=O)c1ccccc1C2=O	-5.59% [at 19 µM]	
Cc1ccc2c(C)cccc2c1	3.78%	
O=C(O)c1cc(Cl)ccc1Cl	1.76%	
O=C(O)c1ccc(=O)[nH]c1	-3.75% [at 42.5 µM]	
C=C(C)C(=O)OCCCCOC(=O)C(=C)C	1.13%	
CCOP(=O)(O)C(N)=O	-3.31%	
CCC1(C2=NCCN2)Cc2ccccc2O1 (stereo not given)	0.586% [at 42.5 µM]	
COC1=CC(=O)O[C@@H](/C=C/c2ccc3c(c2)OCO3)C1	0.313%	
O=C1CC[C@@]2(O)[C@H]3Cc4ccc(O)c5c4[C@@]2(CCN3CC2CC2)[C@H]1O5	-5.21% [at 42.5 µM]	
COc1ccc(C(O)(c2cncnc2)C2CC2)cc1 (stereo not given)	6.84%	
CC(C)(C)OOC(C)(C)CCC(C)(C)OOC(C)(C)C	-1.96%	
CCC1(CCC(C)C)C(=O)NC(=O)NC1=O	-2.3%	
COc1cc(C[C@@H](C)N)c(OC)cc1Br	-10.2%	
O=C(Cl)OCCOCCOC(=O)Cl	5.01%	
CC(Cc1ccccc1)NCc1ccccc1Cl (stereo not given)	-1.44% [at 42.5 µM]	
